Hit rate of the full screen: of about 16,000 compounds, about 2,600 (16%) were called active. About 20% were inconclusive and are not listed. The call rests on the fitted dose curve; in most records, active means well fitted curve in the direction sought with a large enough effect; inconclusive means small, poorly fitted or top-dose-only effect, or effect the other way; inactive means no such curve, though single readings can be large or run the other way. Not all results are given here. Some compounds were tested as several samples or in several runs, with calls that do not always agree. Square brackets hold non-standard residues; d marks the D form. Peptide text beside a SMILES is read from it. * marks the point of attachment. ξ: configuration not given here. Cbz = O=C(OCc1ccccc1)*; ξA = CC(N)C(=O)O
target: Cytochrome P450 2D6 (Homo sapiens) (UniProt P10635); assay: Cytochrome panel assay with activity outcomes; conditions: recombinant CYP, pro-luciferin dealkylation, luminescence, p450-cyp2d6; series mostly up to 57.1 µM; activity, negative = inhibition: at the top concentration
On the % scale 0 is the no-effect control and ±100 the full control effect.

Sequence of Cytochrome P450 2D6 (Homo sapiens) (P10635 whole entry, looked up): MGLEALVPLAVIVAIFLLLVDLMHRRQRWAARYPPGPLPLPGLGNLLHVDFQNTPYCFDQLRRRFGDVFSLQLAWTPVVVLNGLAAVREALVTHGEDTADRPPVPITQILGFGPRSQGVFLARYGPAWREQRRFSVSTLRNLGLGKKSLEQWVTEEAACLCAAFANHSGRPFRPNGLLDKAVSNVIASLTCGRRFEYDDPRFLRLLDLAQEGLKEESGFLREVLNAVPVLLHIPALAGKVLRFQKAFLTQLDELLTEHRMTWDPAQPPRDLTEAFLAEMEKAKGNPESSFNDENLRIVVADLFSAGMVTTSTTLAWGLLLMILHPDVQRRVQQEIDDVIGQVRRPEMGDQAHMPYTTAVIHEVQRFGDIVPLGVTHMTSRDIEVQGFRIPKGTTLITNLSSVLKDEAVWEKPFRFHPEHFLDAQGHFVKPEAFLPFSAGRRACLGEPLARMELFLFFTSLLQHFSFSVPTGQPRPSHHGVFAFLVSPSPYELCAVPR

activity, negative = inhibition, inactive:
CCN1C(=O)C(O)(CC(=O)/C=C/C=C/c2ccccc2)c2ccccc21 (stereo not given) -17.9%
O=C1S/C(=C/c2ccc(N3CCOCC3)o2)C(=O)N1Cc1ccc(F)cc1 -5.57%
COC(=O)C/C=C\[C@H](C)[C@@H](OC)c1ccccc1Br 12.6% [at 11.4 µM]
O=C(O)C1CCCCC1C(=O)Nc1cc(Cl)ccc1Cl (stereo not given) -1.59%
CC(=O)N1CCC2(CC1)CN(c1ccccc1)C2 3.1%
O=C1[C@@H]2[C@H]3[C@H](O)[C@H](O)C/C(=N/OC[C@@H](O)COCc4ccco4)[C@@H]3CC[C@H]2C(=O)N1c1ccc(F)cc1F 10.9% [at 11.4 µM]
COC(=O)CNC(=O)C(C)NC(=O)CNC(=O)OCc1ccccc1 (stereo not drawn) (Cbz-Gly-[ξA]-Gly-OMe) 25.8%
CN1CCCN(S(=O)(=O)c2ccc3c(c2)OCCO3)CC1 -11%
COCCn1nc2cc(C(=O)NCC34CC5CC(CC(C5)C3)C4)ccc2c1OC -16.5%
CCN1CCN(C(=O)CCc2nc3ccccc3c(=O)[nH]2)CC1 -4.78%
Cc1noc(C)c1C(=O)N1CCC2(CCCN(c3ccncc3)C2)CC1 2.43%
CCN(CC)S(=O)(=O)N1CCC(C(=O)NCc2ccc(C)cc2)CC1 -6.16%
COC(=O)c1ccc2ccn(CC(=O)NC3CCCCC3)c2c1 -13.2%
COc1ccc(-n2c(C)cc(C=O)c2C)cc1Cl -8.2%
Cn1nc(C(F)(F)F)c(/C=N/OC(=O)c2ccccc2Cl)c1SCc1ccc(Cl)cc1 -27.3%
Cn1c(CCC(=O)Nc2ccc(N3CCOCC3)cc2)nc(=O)c2ccccc21 -12.1%
CCCC(=O)n1nc(-c2cccnc2)nc1N 10.8%
CC(=O)[C@@H]1[C@@H]2C(=O)N(C3CCCCC3)C(=O)[C@@H]2C2c3ccccc3C=CN21 (stereo not given in full) -46.3%
Oc1cc(CN2COc3ccccc32)c(O)cc1CNC1CCCCC1 -11.4% [at 11.4 µM]
Cc1ccc(C(C(=O)NC2CCCCC2)N2CCN(C(=O)c3ccco3)CC2)cc1 (stereo not given) -0.541%
Cc1ccc(OC(=O)c2cccc(C(=O)Oc3ccc(C)cn3)n2)nc1 -6.82%
O=C(NNc1nc2ccccc2s1)C1CC1 -14.5%
O=C(c1cccc(F)c1)N1CCC2(CCCN(c3ccc(-c4ccccc4)cc3)C2)CC1 3.09%
COc1ncc2nc(C)c(=O)n(-c3ccccc3)c2n1 -4.68%
CCOC(=O)CCCN 5.1% [at 11.4 µM]
O=C(O)c1ccc(S(=O)(=O)N=Nc2c(O)[nH]c3ccccc23)cc1 17% [at 11.4 µM]
c1ccn(-c2ccc(N3CCOCC3)cc2)c1 -19.4%
COc1ccc(-c2nc3cnc(N(C)C)nc3n(C[C@H]3CCCO3)c2=O)cc1 3.77%
O=C(Nc1ccccc1)N(Cc1ccccc1)CC(O)C(F)(F)F (stereo not given) -12.8%
NCCC(=O)O 18.6%
Cc1ccc(C(=O)COC(=O)CNC(=O)C(c2ccccc2)c2ccccc2)cc1[N+](=O)[O-] -8.5%
C[C@H](NC(=O)Cn1cncn1)c1ccccc1 9.25%
CCOc1cc(C)ccc1OCc1nnc(SCC(=O)c2cccc([N+](=O)[O-])c2)n1CC 5.77%
CCOc1ccc(C(=O)CCC(=O)O)cc1 23.3%
COc1c(/C=N/Nc2ccc([N+](=O)[O-])cc2[N+](=O)[O-])c(C)nn1-c1ccccc1 -2.55%
Cc1ccccc1-c1cc(NCCN2CCOCC2)ncn1 -12%
CS(=O)(=O)N(Cc1cc2ccccc2[nH]c1=O)C1CCCCC1 -8.47%
CCCC[C@@H]1CN2[C@H](c3ccc(Br)cc3)[C@@H](C)CC[C@H]2C(=O)O1 -5.55% [at 11.4 µM]
CCc1ccc(/C=C\C(=O)N2CCc3ccccc3C2)cc1 -12.9%
Cc1ccc2nc(NC(=O)COC(=O)CSc3nc(C)cc(C)n3)sc2c1 -23.1%
Cc1ccc(/C=N/n2c(COc3ccccc3)n[nH]c2=S)s1 -22.5%
O=c1c(CCc2ccccc2)nc2cnc(Oc3ccccc3)nc2n1C1CC1 -18.6%
c1ccc2cc(-c3csnn3)ccc2c1 -25.1%
Cc1sc(NC(=O)/C=C/c2ccc(C(C)C)cc2)c(C#N)c1C 3.12%
CC(O)(CS(=O)(=O)Cc1ccccc1Cl)C(=O)Nc1cccc(C(F)(F)F)c1 (stereo not given) -19.7%
O=C(O)c1cscc1Cc1cccs1 14.2% [at 11.4 µM]
O=C1NC(=O)[C@@](Cc2ccccc2)(c2cccnc2)N1 1.34% [at 11.4 µM]
COc1cc(/C=C\C(=O)N2CCC=CC2=O)cc(OC)c1OC -0.509% [at 25.6 µM]
O=C(CSc1nc2nc(-c3cccs3)cc(C(F)(F)F)c2c(=O)[nH]1)NCc1ccco1 10.3%
CCOc1ncnc2c1oc1nc(CC(C)C)c3c(c12)CC(C)(C)OC3 -20.9%
O=C(c1cc(C(F)(F)F)cc(C(F)(F)F)c1)N1CCC2(CCN(Cc3ccccc3)CC2)CC1 -13.2%

AC50, 3.16 µM (active) and inactive:
CC(C)NC[C@H](O)c1ccc2ccccc2c1

AC50, inactive:
CC(C)Oc1ccc(C2CC(=O)NC3=C2C(=O)CCC3)cc1 (stereo not given)
Cc1cc(C)c(S(=O)(=O)N2CCN(c3ccc([N+](=O)[O-])c(NCc4ccco4)c3)CC2)c(C)c1

AC50, active:
COc1ccc(-c2cc(C(F)(F)F)nc(NCc3cccnc3)n2)cc1 31.6 µM
CC1(C)SC(=S)N(NC(=O)Nc2ccccc2)C1N(O)C(=O)Nc1ccccc1 (stereo not given) 25.1 µM
COc1ccccc1CN1CCCC2(CCN(C(=O)c3ccncc3)CC2)C1 3.16 µM
c1ccc(CCN2CCN=C2Cc2ccccc2)cc1 0.126 µM
CN1CCc2cccc3c2[C@H]1Cc1ccc(O)c(O)c1-3 12.6 µM
Cc1cccc(CNc2ncnc3ccc(-c4cccnc4)cc23)c1 12.6 µM
COC(=O)c1sccc1-c1ccc(C(=O)Nc2cccc(Cl)c2)o1 15.8 µM
COc1ccc2c(c1)C(=NN)c1cc(OC)ccc1-2 22.4 µM
c1ccc(-c2nc(NCCCn3ccnc3)c3oc4ccccc4c3n2)cc1 2 µM
O=C(Cc1ccccc1)NCCSCc1ccc(Cl)cc1 3.16 µM
CN1CCN(CCC=C2c3ccccc3Sc3ccc(S(=O)(=O)N(C)C)cc32)CC1 31.6 µM

Source: PubChem BioAssay AID1851 (National Center for Advancing Translational Sciences (NCATS), 2009)
